According to the antibiotic and cytotoxicity screens of Wong et al. (2023):
Screen size: about 39,000 compounds; about 3,300 (8.5%) were called active. The list comes from a sample in which actives are over-represented; it also holds similar structures and randomly drawn compounds.

system: HepG2; experiment: cytotoxicity call (relative viability < 0.9); settings: 10 µM

Compound	cytotoxicity call
N#Cc1c(Cl)c(Cl)c(Cl)c(C#N)c1Cl	active
CC(C)(C)[C@]1(O)C[C@@H]2OC(=O)C[C@@]23C(=O)O[C@@H]2OC(=O)[C@H](O)[C@]213	inactive
C=C1[C@@H](C)[C@H]2[C@H](Cc3ccccc3)NC(=O)[C@]23[C@H](OC(C)=O)/C=C/[C@](C)(O)C(=O)[C@@H](C)C/C=C/[C@H]3[C@@H]1O	active
Cn1cc(NC(=O)c2cc(NC(=O)CNC(=N)N)cn2C)cc1C(=O)NCCC(=N)N	inactive
CC(C)N(CCC(C(N)=O)(c1ccccc1)c1ccccn1)C(C)C.O=P(O)(O)O (centres undefined)	inactive
CC(C)[C@@]1(NC(=O)[C@H]2C[C@@H]3c4cccc5[nH]cc(c45)C[C@H]3N(C)C2)O[C@@]2(O)[C@H]3CCCN3C(=O)[C@@H](Cc3ccccc3)N2C1=O	inactive
CN1CCc2cc3c(cc2[C@@H]1O)OCO3	inactive
C[C@@H](O)CN1C[C@H]2C[C@@H](C1)c1cccc(=O)n1C2	inactive
CC(=O)Nc1cc([As](=O)(O)O)ccc1O	inactive
Cc1ccc(OC(=O)N(C)C[C@H]2OCc3ccccc3-c3c(n(C)c4ccccc34)C(=O)N([C@@H](C)CO)C[C@@H]2C)cc1	active
CN1CCc2cc([C@H](CN)N(C)C)ccc21	inactive
CC(=O)[O][PbH2][O]C(C)=O	inactive
c1cnc(N2CCOC[C@@]3(CCCNC3)C2)cn1	inactive
CNC(=O)[C@@H]1COC[C@@H]2CN(CC(C)C)C[C@@H]21	inactive
C[C@@H]1CN([C@@H](C)CO)C(=O)CCCn2nncc2CO[C@@H]1CN(C)C(=O)Oc1ccc2ccccc2c1	inactive
O=C1NC(=S)NC(=O)C1=Cc1ccccc1	inactive
O=c1[nH]c2ccccc2n1C1CCN(CCCC(c2ccc(F)cc2)c2ccc(F)cc2)CC1	active
CN(C)[C@@H]1C(=O)[C@@H](C(N)=O)C(=O)[C@@]2(O)C(=O)[C@H]3C(=O)c4c(O)ccc(Cl)c4[C@@](C)(O)[C@H]3C[C@@H]12	inactive
CCOCC(=O)N1CC[C@H]2CNC[C@H]21	inactive
Cl.O=C1CCC2(O)C3Cc4ccc(O)c5c4C2(CCN3CC2CC2)C1O5 (centres undefined)	inactive
COc1cc2c(cc1OC)C13CCN4CC5=CCOC6CC(=O)N2C1C6C5CC43 (centres undefined)	inactive
C#CCN(C)C(C)Cc1ccccc1.Cl (centres undefined)	inactive
NCCc1[nH]nc2c1CCCC2	inactive
Cn1cc(CN2C[C@H]3CNC[C@H]3C2)cn1	inactive
C[C@@H]1CN([C@@H](C)CO)C(=O)CCCn2nncc2CO[C@@H]1CN(C)C(=O)Oc1cccc2ccccc12	inactive

Compound	cytotoxicity call
Cl.NCC(=O)c1ccccc1	inactive
O=C(O)CF.[NaH]	inactive
O=c1cccc2n1C[C@@H]1CNC[C@H]2C1	inactive
OCC[N+]12CN3CN(CN(C3)C1)C2	inactive
O=C1C[C@H](c2ccccc2)[C@@H]2CNCCN12	inactive
CCN(CC)S(=O)(=O)c1ccc(Cn2nc(C(=O)Nc3ccc(N4CCCCC4)cc3)c3ccccc32)cc1	inactive
NCCc1ccc(S(=O)(=O)F)cc1	inactive
CC(C)C[C@@H]1NC[C@@H]2CCCN2C1=O	inactive
CC(C)Oc1ncccc1CN	inactive
CC(=O)Oc1ccc(Cl)c2cccnc12	active
C[C@H]1C[C@@H](O)[C@]2(O)[C@@]13CC(=O)OC[C@@]2(C)[C@](C)(O)C(=O)C3	inactive
COc1cccc(C2(O)CCCCC2CN(C)C)c1.Cl (centres undefined)	inactive
C[C@@H]1CN([C@H](C)CO)C(=O)CCCn2nncc2CO[C@@H]1CN(C)C(=O)Oc1ccc2ccccc2c1	inactive
C=CCN=C=S	active
COC(=O)CC1=C(C(=O)OC)[C@]2(C(=O)Nc3ccccc32)C(C(=O)OC)C(=N)O1 (some centres undefined)	inactive
CN(C)C(=O)[C@@]1(Cc2ccccc2CN=[N+]=[N-])N=C(c2ccc(OCCCO)cc2)O[C@H]1c1ccccc1N=[N+]=[N-]	active
CNC(=O)Oc1ccc2c(c1)C1(C)CCN(C)C1N2C.O=S(=O)(O)O (centres undefined)	active
CN1[C@@H]2CC[C@@H]1C[C@H](O)C2 (some centres undefined)	inactive
CCN1C[C@]2(COC)CC[C@@H](OC)[C@@]34[C@@H]2[C@@H](OC)[C@@H]([C@@H]13)[C@]1(OC(C)=O)C[C@@H](OC)[C@@]2(O)C[C@H]4[C@@H]1[C@H]2OC(=O)c1ccc(OC)cc1	inactive
C[As](C)SC[C@H](NC(=O)CC[C@H](N)C(=O)O)C(=O)NCC(=O)O	inactive
C=C(C)C1Cc2c(ccc3c(=O)c4c(oc23)COc2cc(OC)c(OC)cc2-4)O1 (centres undefined)	inactive
NCCc1cccc(O)c1	inactive
CN(C)C(=O)Oc1ccc[n+](C)c1.[Br-]	active
CC12CCC3c4ccc(OC(=O)N(CCCl)CCCl)cc4CCC3C1CCC2O (centres undefined)	active
CCCC12CNCC(C)(CNC1)C2=O	inactive

Compound	cytotoxicity call
CC(=O)O[C@@]12CO[C@@H]1C[C@H](O)[C@@]1(C)C(=O)[C@H](O)C3=C(C)[C@@H](OC(=O)[C@H](O)[C@@H](NC(=O)c4ccccc4)c4ccccc4)C[C@](O)([C@@H](OC(=O)c4ccccc4)[C@H]21)C3(C)C	active
COc1c(C[C@@H](C)O)c2c3c(C[C@@H](C)O)c(OC)c(=O)c4c(O)cc5c(c6c(cc(O)c(c1=O)c62)OCO5)c43	active
N[C@@H](C(=O)O)c1cc(=O)[nH]o1	inactive
CCCCOC(=O)c1ccccc1C(=O)OCCCC	active
O=C1CCCC2C3CC(CN12)C1CCCCN1C3.[O-][Cl+3]([O-])([O-])O (centres undefined)	inactive
NC(N)=NOCC[C@H](N)C(=O)O	inactive
C1CC(NC2CCOCC2)CCO1	inactive
CC1(C)NN1CCCN1NC1(C)C (centres undefined)	inactive
[N-]=[N+]=Nc1ccccc1C[C@@]1(C(=O)NCCN2CCOCC2)N=C(c2ccc(OCCCO)cc2)O[C@@H]1c1ccccc1N=[N+]=[N-]	inactive
OCC(Br)(Br)Br	inactive
C[C@@H]1NC[C@@H]2CCCN2C1=O	inactive
CCCCC1C(=O)NC(=S)NC1=O	inactive
NCCc1cccc2ccccc12	inactive
Cc1ccc(C)c(C(=O)[C@H](N)CC(C)C)c1	inactive
C=C(C)C1Cc2c(ccc3c2OC2COc4cc(OC)c(OC)cc4C2C3=O)O1 (centres undefined)	active
C[C@@H](N)C(=O)N[C@@H](CO)C(=O)N[C@H](C(=O)N[C@H](C(=O)N[C@H](C(=O)N[C@@H](CC(N)=O)C(=O)N[C@@H](Cc1ccc(O)cc1)C(=O)N[C@H](C(N)=O)[C@@H](C)O)[C@@H](C)O)[C@@H](C)O)[C@@H](C)O	inactive
CC1(C)C(=O)C=CC2(C)C1=C(O)C(=O)C1(C)C2CCC2(C)C(c3ccoc3)CC3OC321 (centres undefined)	active
O=c1[n-]c(=O)n(Cl)c(=O)n1Cl.[Na+]	inactive
COCCCNC(=O)[C@H]1N[C@H]2C[C@@H]1C[C@@H]2F	inactive
C1CCN2C(C3N4CCCCN34)N2C1 (centres undefined)	inactive
C[C@@H]1CN([C@@H](C)CO)C(=O)CCCn2cc(nn2)CO[C@@H]1CN(C)C(=O)Oc1cccc2ccccc12	inactive
CN1[C@@H]2CC[C@H]1CNC(=O)C2	inactive
N[C@@H](Cc1ccccc1)c1ccc2c(c1)OCCO2	inactive
CNC(=O)CN1CCOCC12CCN(c1cc(OC)ncn1)CC2	inactive
COc1cc2c(c(OC)c1OC)-c1ccc(OC)c(=O)cc1C(NC(C)=O)CC2 (centres undefined)	active

Compound	cytotoxicity call
CC(=O)O[C@H]1C(=O)[C@]2(C)[C@@H](O)C[C@H]3OC[C@@]3(OC(C)=O)[C@@H]2[C@H](OC(=O)c2ccccc2)[C@]2(O)C[C@H](O)C(C)=C1C2(C)C	active
CCC1CN2CCc3cc(OC)c(OC)cc3C2CC1CC1NCCc2cc(OC)c(OC)cc21.Cl.Cl (centres undefined)	active
O=C1C=C2C(=CCOC2O)O1 (centres undefined)	active
COC(=O)[C@@]1(Cc2ccccc2CN=[N+]=[N-])N=C(c2ccc(OCCCO)cc2)O[C@H]1c1ccccc1CN=[N+]=[N-]	inactive
O=[N+]([O-])OC1COC2C(O[N+](=O)[O-])COC12 (centres undefined)	inactive
CO[C@@H]1C[C@@H](C[C@H]2CC[C@H](C)[C@H]([C@@H](C)C(=O)O)O2)O[C@]2(O[C@](C)([C@H]3CC[C@@](C)([C@H]4O[C@@H]([C@H]5O[C@@](O)(CO)[C@H](C)C[C@@H]5C)C[C@@H]4C)O3)C[C@H]2C)[C@@H]1C	active
CCC1C2CC3C4N(C)c5ccccc5C45CC(C2C5O)N3C1O (centres undefined)	inactive
Oc1ccc(Cl)cc1Cc1cc(Cl)ccc1O	active
NCCc1c[nH]c2ccc(OCC(=O)O)cc12	inactive
COc1ccc(N(C(=O)Oc2c(C)cccc2C)c2ccnc(Nc3ccc(N4CCN(C)CC4)cc3)n2)c(OC)c1	inactive
O[C@H]1CNC[C@@H]1N1CCCC1	inactive
N[C@@H](C(=O)O)c1nn[nH]n1	inactive
CCn1cc2nc(N3CCNCC3)[nH]cc-2c1=O	inactive
Oc1ccccc1N1CCNCC1	inactive
c1cc(N2CCNCC2)ccn1	inactive
c1cc2c(c(N3CCNCC3)c1)OCCO2	inactive
Cc1csc(CCN)n1	inactive
CCCCCCCCCCCCCC(=O)O[C@@H]1[C@@H](C)[C@@]2(O)[C@@H](C=C(CO)C[C@]3(O)C(=O)C(C)=C[C@@H]23)[C@@H]2C(C)(C)[C@]12OC(C)=O	active
CC12C=CC(=O)C=C1CCC1C2CCC2(C)C(=O)CCC12 (centres undefined)	inactive
CN1C(=O)/C(=C/c2cn(CC(=O)N3CCOCC3)c3ccccc23)C(=O)NC1=S	inactive
C[C@]12C(=O)OC(=O)[C@]1(C)[C@H]1CC[C@H]2O1	active
Br.CN1C2CC(OC(=O)C(CO)c3ccccc3)CC1C(O)C2 (racemic)	inactive
CC[C@@H](C)C(=O)O[C@@H]1C[C@@]2(C)[C@H](c3ccoc3)OC(=O)C[C@]23O[C@@]2(C)O[C@]34[C@H](OC(=O)C(C)C)[C@@]3(O)[C@@H](OC(=O)[C@@]5(C)O[C@@H]5C)[C@@]5(C)C[C@]3(O)[C@@](C)([C@H]5CC(=O)OC)[C@@]14O2	inactive
CCOc1ccc(N2CCNCC2)nn1	inactive
